The results in this text go back to PubChem BioAssay AID588397 (National Center for Advancing Translational Sciences (NCATS), 2011).

About 1,000 (77%) of roughly 1,300 compounds were called active. Inconclusive results (about 7%) are left out. Calls come from the whole dose curve; as a rule, active = well fitted inhibition curve with a large enough effect; inconclusive = small, poorly fitted or top-dose-only effect; inactive = no such curve, though single readings can be large or run the other way. The set was probably picked from earlier hits. This is one part of the list.
% is set by controls: 0 for no effect and ±100 for the full control effect; potency is the fitted concentration of half-maximal effect.

The assay in a line: qHTS of small molecules that selectively kill Giardia lamblia: Hit Validation.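 Note: viability measured as ATP content by luminescence so killing lowers signal; nearly all actives have a fitted effect of over 65% in size.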 As to conditions: Giardia lamblia trophozoite viability, dose-response; series mostly up to 38.3 µM; activity change, negative = killing: at the top concentration. In short, it runs like this:
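Giardia trophozoites, 100 cells per well, were exposed to compounds for 48 hrs at 37 deg C under anaerobic conditions; viability was then read as ATP content by bioluminescence after 15-30 min at room temperature.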
(Quantitative high-throughput screening tests each substance at several concentrations.)
As to `CN(CCc1ccccc1)C(=O)c1cccc(NC(=O)Cc2cccc(NC(=O)C3CCN(C(=O)C4CCCC4)CC3)c2)c1`, the “activity change, negative = killing” value was -1.44% (inactive). Take `Cc1ccc(C(C(=O)NCc2ccco2)N(C(=O)CNC(=O)c2cccs2)c2c(C)cccc2C)cc1` (stereo not drawn): the Potency was 818 nM (active).

For `O=[N+]([O-])c1nn(-c2ccc3c(c2)OCCO3)n(O)c1=NC1CCCC1`, the Potency was 3650 nM (active).

In the case of `CS(=O)(=O)N1CCN(c2ccc([N+](=O)[O-])c3cccnc23)CC1`, the Potency was 1030 nM (active).

Take `Cc1ccc(CSc2nnc(Cn3c(=O)sc4ccccc43)n2C)cc1`: the “activity change, negative = killing” value was -21.4% (inactive). Turning to `CCOc1cc([N+](=O)[O-])cc(/C=C2/NC(=O)N(Cc3ccccc3F)C2=O)c1O`, the Potency is 1630 nM (active). On the same count and under the same terms, to `COc1ccc(C(=O)c2c(C)oc3cc([N+](=O)[O-])c(O)c([N+](=O)[O-])c23)cc1` belongs 1830 nM (active); to `CC(C)OC(=O)Nc1ccc2c(c1)N(C(=O)N1CCN(C)CC1)c1ccccc1CC2`, 4100 nM (active); to `O=C(Nc1cccc(NC(=O)c2ccccc2Cl)c1)c1ccc([N+](=O)[O-])o1`, 410 nM (active). On to `COc1ccc2c(c1)C1OCCC1C(c1ccco1)N2` (stereo not drawn), for which the Potency was 2310 nM (active). Same read-out and setting: in the case of `CN(C)c1ccc(N=Nc2ccccc2C(=O)OCC(=O)N2CCCC2)cc1` it was 1450 nM (active); in that of `Cc1cc(C2=NNC(=NC3CC3)SC2)c(C)n1-c1ccccc1F`, 1450 nM (active). On the same count and under the same terms, to `COc1ccc2c3n([n+]([O-])c2c1)CCN=C3c1ccc(C)cc1` belongs 365 nM (active); to `Cc1ccccc1OCC(=O)N/N=C/c1ccc([N+](=O)[O-])o1`, 516 nM (active); to `O=C(Nc1nc2c(Cl)cccc2s1)c1ccc([N+](=O)[O-])o1`, 1450 nM (active). For `COc1cc(C2Nc3ccccc3C(=O)N2c2ccc3c(c2)OCCO3)ccc1OCC(C)C` (stereo not drawn), the Potency is 3260 nM (active).

`Cc1nn(-c2nc3ccccc3[nH]2)c(=O)c2ccccc12`: the Potency was 230 nM (active). On to `O=[N+]([O-])c1nn(-c2ccccc2)n(O)c1=NC1CCN(Cc2ccccc2)CC1`, for which the Potency is 365 nM (active). The same measure, in the same setting: in the case of `O=C(Nc1nc2cc3c(cc2s1)OCCO3)c1ccc([N+](=O)[O-])o1` it was 579 nM (active); in that of `CC(C)CNC(=S)NC(=O)c1csc([N+](=O)[O-])c1`, 1300 nM (active); in that of `COc1ccc2nc(C)cc(N/N=C/c3ccc(F)cc3)c2c1`, 1160 nM (active). Regarding `CCOC(=O)c1ccc(NS(C)(=O)=O)cc1`, the “activity change, negative = killing” value was -33.5% (inactive). Turning to `O=C(Nc1nnc(SCC(=O)N2CCOCC2)s1)c1ccccc1`, the Potency was 5160 nM (active). On the same count and under the same terms, in the case of `Cc1ccnc(NC(=S)NC(=O)c2cccs2)c1` it was 6500 nM (active); in that of `COc1ccc(C(=O)CC(SCC(NC(C)=O)C(=O)O)c2ccc(Cl)cc2)cc1OC` (stereo not drawn), 13000 nM (active). Still for that read-out and setting: in the case of `COc1cccc2c1C(CO)N1C(C#N)C3CC(C(=O)O)C(C1C2)N3C` (stereo not drawn) it was 1160 nM (active). Same read-out and setting: to `COc1ccc(-c2nn(-c3ccccc3)cc2C(=O)N/N=C/c2ccc([N+](=O)[O-])o2)cc1` belongs 516 nM (active). Consider `Fc1cc2[nH]cnc2cc1Cl`, for which the “activity change, negative = killing” value was -8.27% (inactive).

On to `COc1cccc(NC2c3ccccc3C(=O)N2Cc2ccco2)c1` (stereo not drawn), for which the “activity change, negative = killing” value is -6.92% (inactive).

In the case of `COc1cc2nc(N3CCN(C)CC3)nc(NC3CC3)c2cc1OC`, the Potency was 365 nM (active). `O=C(NCC1CCN(Cc2ccc(F)cc2)CC1)Nc1cc(F)ccc1F`: the “activity change, negative = killing” value was -28.9% (inactive).

Consider `O=[N+]([O-])c1cnc2ccccn12`, for which the Potency is 2050 nM (active). For the compound `O=[N+]([O-])c1ncc(Br)cc1Nc1ccccc1`, the Potency is 516 nM (active). Still for that read-out and setting: to `O=C(COc1cccnc1[N+](=O)[O-])Nc1ncc(Cl)cc1Cl` belongs 4600 nM (active); to `COc1ccc(NC(C)C(=O)N/N=C/c2ccc([N+](=O)[O-])s2)cc1` (stereo not drawn), 1630 nM (active). `Cc1nonc1OCCn1c([N+](=O)[O-])cnc1C`: the Potency is 1160 nM (active). Consider `O=C(Cc1ccc(-n2c(=O)c3sccc3n(CC(=O)Nc3ccccc3)c2=O)cc1)NCc1ccco1`, for which the “activity change, negative = killing” value was 15% (inactive). For `Cc1cc(O)ccc1N1C(=O)c2cccc3cc([N+](=O)[O-])cc(c23)C1=O`, the Potency is 2900 nM (active). Turning to `COc1cc(/C=C/C(=O)c2ccc3c(c2)OCCO3)cc(OC)c1OC`, the Potency was 7290 nM (active). `COc1ccc(CC(=O)NCC(=O)Nc2ccccc2Br)cc1`: the “activity change, negative = killing” value was -17.5% (inactive). Still for that read-out and setting: in the case of `CCN1C(=O)[C@H]2[C@H]3CN=C(SCc4ccccc4)N3[C@@](Cc3ccccc3)(C(=O)OC)[C@H]2C1=O` it was 13.6% (inactive).

For the compound `COc1ccc2cc3cc(C(=O)Nc4ccccc4N4CCN(C)CC4)oc3nc2c1`, the Potency was 2050 nM (active). For the compound `CC(C)Cn1c(=S)[nH]c2cc(C(=O)NCc3ccccc3F)ccc2c1=O`, the “activity change, negative = killing” value was 2.52% (inactive).

For the compound `CN(C)C(=O)CCc1ccc2c3c([nH]c2c1)[C@]1(CCC2CCCC2)[C@@H](C(=O)N2CCOCC2)C[C@H](CC(=O)NCCN2CCOCC2)C(=O)N1CC3`, the “activity change, negative = killing” value is -13.7% (inactive).

On to `CN(C)c1ccc(C2NC(=O)c3ccccc3N2)cc1` (stereo not drawn), for which the Potency is 6500 nM (active).

As to `Cc1ccc(S(=O)(=O)CC(=O)Nc2ncc([N+](=O)[O-])s2)cc1`, the Potency is 579 nM (active). The same measure, in the same setting: to `CC(OC(=O)c1ccc([N+](=O)[O-])s1)C(=O)NC1CCCCC1C` (stereo not drawn) belongs 3650 nM (active).

With `CN(Cc1ccccc1)C(=O)c1ccc(NC(=O)Cc2cccc(NC(=O)C3CCN(C(=O)C4CC4)CC3)c2)cc1`, the “activity change, negative = killing” value is -32% (inactive).

`COc1ccc(NS(=O)(=O)c2ccc3oc4ccccc4c3c2)cn1`: the “activity change, negative = killing” value is -13.8% (inactive). As for `O=c1c([N+](=O)[O-])cccn1Cc1ccccc1Cl`, the Potency was 4100 nM (active).

Take `CCC1=C(OC(=O)N(CC)CC)N2C(=O)OC(=NCC(=O)OC)[C@]2(C)[C@H]2C1=CC[C@H]1C(=O)N(CC)C(=O)[C@H]12`: the “activity change, negative = killing” value is -6.74% (inactive).

As for `Cc1cccc(-n2ncc3c(N4CCCC4)ncnc32)c1`, the Potency is 5160 nM (active).

In the case of `Fc1ccc(CN2CC[C@H]3C=CCc4cccc(c43)C2)cc1`, the “activity change, negative = killing” value was -8.09% (inactive).

With `FC(F)(F)c1ccc2c(c1)N1CCCC1CN2` (stereo not drawn), the Potency is 1450 nM (active). On the same count and under the same terms, to `Cn1c(=O)c(=O)n(C)c2cc([N+](=O)[O-])c(N3CCOCC3)cc21` belongs 4100 nM (active); to `Nc1nonc1OCCN1CCN(c2ccc([N+](=O)[O-])c3cccnc23)CC1`, 1830 nM (active); to `O=C(Nc1ccc2[nH]ccc2c1)c1ccccc1`, 2050 nM (active). On the same count and under the same terms, in the case of `O=C(Nc1ccc(-c2cn3ccsc3n2)cc1)C1CC1` it was 3260 nM (active). On the same count and under the same terms, in the case of `CC(=O)NC(Cc1ccccc1)C(=O)NC1CCN(c2ncccc2[N+](=O)[O-])CC1` (stereo not drawn) it was 1630 nM (active); in that of `COc1ccc(NC(=O)c2ccc([N+](=O)[O-])o2)cc1`, 1030 nM (active). Regarding `O=C(Cc1ccc(Br)cc1)Nc1ncc([N+](=O)[O-])s1`, the Potency is 230 nM (active).

With `CCCOc1ccc(CCC(=O)N/N=C/c2ccc([N+](=O)[O-])o2)cc1`, the Potency was 729 nM (active). With `Cc1ccc(OCC(=O)c2cc(C)n(-c3ccccc3)c2C)c([N+](=O)[O-])n1`, the Potency is 516 nM (active). On to `Cc1c(Nc2nc3ccccc3n3cnnc23)cccc1[N+](=O)[O-]`, for which the Potency is 9180 nM (active). As to `COc1ccc(C(=O)C(C)OC(=O)CNC(=O)C2CCCCC2)cc1` (stereo not drawn), the Potency is 4600 nM (active). In the case of `CCOc1ccc(-n2c(C)c(C(C)=O)c3cc(O)ccc32)cc1`, the “activity change, negative = killing” value was 5.94% (inactive). The same measure, in the same setting: to `Cc1nc(CS(=O)(=O)c2ccc(Cl)cc2)sc1C(=O)O` belongs 7.64% (inactive).

Take `CC1CCc2c(sc(NC(=O)CCCn3cnc([N+](=O)[O-])n3)c2C(N)=O)C1` (stereo not drawn): the Potency was 4600 nM (active). Take `O=[N+]([O-])c1nn(-c2ccc3c(c2)OCCO3)n(O)c1=NC1CCCCCC1`: the Potency is 2050 nM (active). Same read-out and setting: to `Cc1ccc(C)c(Sc2ccc(NC(=O)CCl)cc2)c1` belongs 918 nM (active). Take `O=[N+]([O-])c1nn(-c2ccc3c(c2)OCCO3)n(O)c1=NC1CCN(Cc2ccccc2)CC1`: the Potency was 460 nM (active). Same read-out and setting: in the case of `O=C(c1ccc([N+](=O)[O-])o1)N1CCc2ccccc2C1` it was 2900 nM (active); in that of `O=C(COc1cccnc1[N+](=O)[O-])N1CCc2ccccc21`, 4100 nM (active); in that of `COc1ccc(NC(=O)c2ccc([N+](=O)[O-])cc2[N+](=O)[O-])c(OC)c1`, 10300 nM (active). In the case of `C#CCOCCOCCOCCNc1nc(N2CCN(C(=O)[C@H](CCC(=O)O)n3cc([C@@H](N)CC(N)=O)nn3)CC2)nc(N2CCN(C(=O)[C@H](CCC(=O)O)n3cc([C@@H](N)CC(N)=O)nn3)CC2)n1`, the “activity change, negative = killing” value is -18.6% (inactive). Consider `CC(C)Oc1ccccc1C1Nc2ccccc2C(=O)N1c1ccc2c(c1)OCCO2` (stereo not drawn), for which the Potency was 5160 nM (active). Consider `Cc1[nH]n(S(=O)(=O)Cc2ccccc2)c(=O)c1N=Nc1ccccc1Cl`, for which the Potency is 2310 nM (active). Same read-out and setting: to `Cc1ccc(-c2nc3ncccc3o2)cc1NC(=O)c1ccc([N+](=O)[O-])o1` belongs 918 nM (active); to `O=C(N/N=C/c1ccc([N+](=O)[O-])o1)c1cn(-c2ccccc2)nc1-c1ccccc1`, 818 nM (active).

For the compound `COc1ccc(-n2c(C)cc(C(=O)COc3ccc(C)nc3[N+](=O)[O-])c2C)cc1`, the Potency was 1830 nM (active). Regarding `CCc1nc2cc([N+](=O)[O-])c([N+](=O)[O-])cc2[nH]1`, the Potency is 6500 nM (active). Same read-out and setting: in the case of `Cc1[nH]n(S(=O)(=O)c2ccccc2)c(=O)c1N=Nc1cccc(Cl)c1` it was 4600 nM (active). `COc1cc2nc(N3CCCCC3)nc(NC3CCN(Cc4ccccc4)CC3)c2cc1OC`: the Potency was 2050 nM (active). On to `CC(=O)c1c(COC(=O)c2ccc(F)cc2)nc2ccccc2[n+]1[O-]`, for which the Potency is 6500 nM (active). `Cc1c(NC2(C#N)CCCC2)c(=O)n(-c2ccccc2)n1C`: the “activity change, negative = killing” value was -13.8% (inactive).

Regarding `Cc1ccc(C(=O)Nc2ncc([N+](=O)[O-])s2)cc1`, the Potency is 259 nM (active). `Cc1cc(C)c2sc(NC(=O)c3ccc([N+](=O)[O-])o3)nc2c1`: the Potency was 1160 nM (active). `O=[N+]([O-])c1c(C(Cl)Cl)nn(-c2ccccc2)c1N1CCOCC1`: the Potency is 1830 nM (active). On the same count and under the same terms, in the case of `O=[N+]([O-])c1[nH]cnc1/C=C/c1ccccc1` it was 1830 nM (active).

For the compound `O=C(Nc1ccccc1C(=O)O)c1ccc(NC(=O)C2CC2)cc1`, the Potency was 4100 nM (active). As to `Cc1ccccc1NCC(=O)N/N=C\c1ccc([N+](=O)[O-])s1`, the Potency is 3260 nM (active).

Take `CCCC/C=C/C(NC(=O)c1ccc(C(=O)OC)cc1)c1ccccc1` (stereo not drawn): the “activity change, negative = killing” value is 2.61% (inactive).

As for `COc1ccc(-n2nc([N+](=O)[O-])c(=NC3CCN(Cc4ccccc4)CC3)n2O)cc1`, the Potency was 729 nM (active).
